Experimental data published in the supplement of paper PMC6411743.
± gives the standard deviation of the averaged measurements. Targets with the largest changes are over-represented here; the source holds about 5,400 in all.

Compound: Nc1nc2c(ncn2[C@@H]2O[C@H](COP(=O)(O)OP(=O)(O)OP(=O)(O)O)[C@@H](O)[C@H]2O)c(=O)[nH]1 [guanosine triphosphate]
Experiment: NP40-soluble protein abundance relative to vehicle (solubility fold change) (ratio); higher = more soluble protein in presence of GTP
Description: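 Solubility proteome profiling in Jurkat crude lysate. Lysate was treated with Mg-GTP (0.1-10 mM) for 10 min at room temperature and 3 min at 37 °C, then solubilised with 0.8% NP40 and benzonase, followed by ultracentrifugation. Proteins were quantified by TMT10 LC-MS/MS; the value is the NP40-soluble abundance relative to the NP40-processed vehicle, from 3 independent experiments.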

Sequence of UniProt Q8NI27 (Q8NI27 whole entry): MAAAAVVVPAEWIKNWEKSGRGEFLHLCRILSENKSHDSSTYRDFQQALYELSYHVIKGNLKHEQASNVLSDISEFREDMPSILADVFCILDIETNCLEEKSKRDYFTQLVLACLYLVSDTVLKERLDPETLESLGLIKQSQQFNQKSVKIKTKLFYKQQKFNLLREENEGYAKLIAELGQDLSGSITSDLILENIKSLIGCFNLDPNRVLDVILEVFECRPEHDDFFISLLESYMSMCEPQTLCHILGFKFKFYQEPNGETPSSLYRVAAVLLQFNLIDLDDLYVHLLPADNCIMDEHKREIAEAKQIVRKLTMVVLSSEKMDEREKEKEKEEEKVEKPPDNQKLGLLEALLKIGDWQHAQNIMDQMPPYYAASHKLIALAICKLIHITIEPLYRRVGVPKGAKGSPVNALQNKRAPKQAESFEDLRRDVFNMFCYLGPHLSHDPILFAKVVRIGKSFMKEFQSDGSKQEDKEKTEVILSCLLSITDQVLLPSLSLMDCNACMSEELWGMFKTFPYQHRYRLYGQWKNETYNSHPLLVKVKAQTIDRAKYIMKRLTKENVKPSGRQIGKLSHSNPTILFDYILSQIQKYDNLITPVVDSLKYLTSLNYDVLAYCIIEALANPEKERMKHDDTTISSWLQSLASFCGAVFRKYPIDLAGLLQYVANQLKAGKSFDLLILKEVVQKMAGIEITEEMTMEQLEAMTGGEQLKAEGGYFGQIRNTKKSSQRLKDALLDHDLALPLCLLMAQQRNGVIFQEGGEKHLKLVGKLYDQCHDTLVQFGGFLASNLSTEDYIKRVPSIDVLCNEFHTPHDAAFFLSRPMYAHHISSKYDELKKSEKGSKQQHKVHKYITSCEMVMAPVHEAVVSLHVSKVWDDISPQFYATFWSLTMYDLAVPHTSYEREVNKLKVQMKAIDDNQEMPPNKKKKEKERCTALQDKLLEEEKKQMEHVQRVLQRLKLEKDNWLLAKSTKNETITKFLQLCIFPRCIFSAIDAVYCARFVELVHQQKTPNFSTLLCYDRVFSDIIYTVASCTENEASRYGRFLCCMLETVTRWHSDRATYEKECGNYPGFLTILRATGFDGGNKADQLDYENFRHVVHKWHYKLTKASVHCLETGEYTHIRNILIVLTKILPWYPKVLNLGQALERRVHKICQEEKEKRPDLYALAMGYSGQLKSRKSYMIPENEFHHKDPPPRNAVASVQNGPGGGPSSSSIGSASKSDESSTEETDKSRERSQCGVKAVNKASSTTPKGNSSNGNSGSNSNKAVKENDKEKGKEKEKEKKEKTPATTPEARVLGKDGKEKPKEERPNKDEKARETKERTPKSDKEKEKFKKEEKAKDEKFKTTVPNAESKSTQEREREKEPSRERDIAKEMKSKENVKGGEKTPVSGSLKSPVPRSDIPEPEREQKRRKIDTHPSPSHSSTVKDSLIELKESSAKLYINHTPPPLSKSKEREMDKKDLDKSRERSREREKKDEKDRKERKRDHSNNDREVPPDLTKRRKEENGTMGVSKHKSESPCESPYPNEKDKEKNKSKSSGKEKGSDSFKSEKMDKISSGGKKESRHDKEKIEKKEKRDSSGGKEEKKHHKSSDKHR
Sequence of UniProt Q00653 (Q00653 whole entry): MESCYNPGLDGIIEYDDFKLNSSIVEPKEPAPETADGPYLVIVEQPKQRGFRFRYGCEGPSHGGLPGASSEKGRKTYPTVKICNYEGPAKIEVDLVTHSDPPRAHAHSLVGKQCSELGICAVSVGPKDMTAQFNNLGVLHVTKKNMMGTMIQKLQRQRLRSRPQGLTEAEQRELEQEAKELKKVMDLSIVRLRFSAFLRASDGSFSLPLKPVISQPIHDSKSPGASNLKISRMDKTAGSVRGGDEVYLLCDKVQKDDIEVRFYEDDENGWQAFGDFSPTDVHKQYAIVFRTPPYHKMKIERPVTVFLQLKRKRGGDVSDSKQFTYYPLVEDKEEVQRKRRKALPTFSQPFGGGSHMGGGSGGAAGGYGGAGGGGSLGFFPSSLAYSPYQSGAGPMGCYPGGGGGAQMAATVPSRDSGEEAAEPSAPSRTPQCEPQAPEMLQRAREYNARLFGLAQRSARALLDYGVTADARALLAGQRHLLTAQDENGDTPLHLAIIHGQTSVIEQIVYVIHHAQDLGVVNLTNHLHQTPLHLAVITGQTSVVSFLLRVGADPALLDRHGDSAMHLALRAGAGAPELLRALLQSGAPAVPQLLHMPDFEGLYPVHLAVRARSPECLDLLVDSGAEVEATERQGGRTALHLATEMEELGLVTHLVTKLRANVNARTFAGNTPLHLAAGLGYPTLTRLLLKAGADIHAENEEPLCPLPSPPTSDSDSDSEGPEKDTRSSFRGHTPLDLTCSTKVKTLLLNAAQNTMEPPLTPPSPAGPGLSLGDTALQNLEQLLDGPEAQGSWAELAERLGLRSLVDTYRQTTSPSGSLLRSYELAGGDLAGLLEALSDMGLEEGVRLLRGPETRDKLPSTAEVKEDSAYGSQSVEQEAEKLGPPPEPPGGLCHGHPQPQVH
Sequence of UniProt Q8N8A6 (Q8N8A6 whole entry): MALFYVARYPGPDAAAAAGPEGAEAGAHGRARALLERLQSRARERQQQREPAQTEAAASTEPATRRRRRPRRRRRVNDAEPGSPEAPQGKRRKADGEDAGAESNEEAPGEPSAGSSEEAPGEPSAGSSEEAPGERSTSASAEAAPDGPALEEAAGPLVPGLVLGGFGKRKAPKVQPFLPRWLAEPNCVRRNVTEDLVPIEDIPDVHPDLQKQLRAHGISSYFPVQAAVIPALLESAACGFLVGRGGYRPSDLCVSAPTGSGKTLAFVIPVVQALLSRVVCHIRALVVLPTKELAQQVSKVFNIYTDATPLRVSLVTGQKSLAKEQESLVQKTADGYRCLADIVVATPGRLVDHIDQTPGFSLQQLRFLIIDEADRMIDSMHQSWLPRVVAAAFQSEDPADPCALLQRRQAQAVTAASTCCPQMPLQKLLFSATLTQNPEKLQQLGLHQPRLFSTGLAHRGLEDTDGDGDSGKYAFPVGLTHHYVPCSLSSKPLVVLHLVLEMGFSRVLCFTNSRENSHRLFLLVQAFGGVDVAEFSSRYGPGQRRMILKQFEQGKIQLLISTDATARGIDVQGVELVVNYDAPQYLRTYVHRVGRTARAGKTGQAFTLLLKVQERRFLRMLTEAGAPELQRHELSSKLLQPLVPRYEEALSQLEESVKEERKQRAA
Sequence of UniProt Q8WUR7 (Q8WUR7 whole entry): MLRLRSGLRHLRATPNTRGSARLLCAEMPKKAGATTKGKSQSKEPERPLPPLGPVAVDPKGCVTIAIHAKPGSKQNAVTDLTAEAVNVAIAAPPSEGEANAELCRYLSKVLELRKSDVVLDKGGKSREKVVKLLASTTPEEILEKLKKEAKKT
Sequence of UniProt Q10567 (Q10567 whole entry): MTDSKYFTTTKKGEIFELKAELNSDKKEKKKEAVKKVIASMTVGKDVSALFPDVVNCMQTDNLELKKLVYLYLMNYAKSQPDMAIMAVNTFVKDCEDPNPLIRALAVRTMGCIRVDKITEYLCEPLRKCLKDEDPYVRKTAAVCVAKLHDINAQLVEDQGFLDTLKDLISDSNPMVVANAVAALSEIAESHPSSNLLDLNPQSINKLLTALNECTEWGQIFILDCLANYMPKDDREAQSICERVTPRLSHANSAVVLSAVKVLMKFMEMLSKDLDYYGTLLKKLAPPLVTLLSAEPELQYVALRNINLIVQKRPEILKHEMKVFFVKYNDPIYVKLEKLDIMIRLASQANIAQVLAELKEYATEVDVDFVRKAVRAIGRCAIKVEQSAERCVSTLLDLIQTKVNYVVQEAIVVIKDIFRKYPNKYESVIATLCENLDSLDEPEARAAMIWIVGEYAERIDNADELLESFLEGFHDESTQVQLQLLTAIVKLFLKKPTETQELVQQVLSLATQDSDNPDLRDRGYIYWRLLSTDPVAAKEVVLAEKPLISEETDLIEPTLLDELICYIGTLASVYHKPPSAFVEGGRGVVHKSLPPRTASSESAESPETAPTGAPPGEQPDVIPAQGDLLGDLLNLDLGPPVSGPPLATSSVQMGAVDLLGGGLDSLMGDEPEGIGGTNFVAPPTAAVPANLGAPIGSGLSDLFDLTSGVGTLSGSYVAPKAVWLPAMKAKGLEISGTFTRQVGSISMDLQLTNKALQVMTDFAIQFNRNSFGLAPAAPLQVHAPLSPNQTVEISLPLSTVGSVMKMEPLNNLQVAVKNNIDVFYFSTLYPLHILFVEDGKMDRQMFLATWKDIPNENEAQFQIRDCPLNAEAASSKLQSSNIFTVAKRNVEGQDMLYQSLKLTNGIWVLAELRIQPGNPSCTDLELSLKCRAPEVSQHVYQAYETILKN

Target	NP40-soluble protein abundance (concentration: 0.1mM)	NP40-soluble protein abundance (concentration: 0.5mM)	NP40-soluble protein abundance (concentration: 1mM)	NP40-soluble protein abundance (concentration: 2mM)	NP40-soluble protein abundance (concentration: 4mM)	NP40-soluble protein abundance (concentration: 6mM)	NP40-soluble protein abundance (concentration: 8mM)	NP40-soluble protein abundance (concentration: 10mM)
UniProt Q00653|Q00653-4	0.995 ± 0.032	0.997 ± 0.021	0.959 ± 0.013	0.955 ± 0.037	0.96 ± 0.048	0.931 ± 0.016	0.966 ± 0.04	0.94 ± 0.045
C15orf40 (UniProt Q8WUR7)	1.02 ± 0.1	1.02 ± 0.084	1.03 ± 0.034	1.05 ± 0.12	1.04 ± 0.13	1.01 ± 0.097	1.11 ± 0.061	1.17 ± 0.12
THOC2 (UniProt Q8NI27)	1.14 ± 0.054	1.33 ± 0.14	1.39 ± 0.15	1.72 ± 0.29	2.05 ± 0.4	2.18 ± 0.51	2.23 ± 0.54	2.16 ± 0.48
UniProt Q10567|Q10567-2|Q10567-3	0.918 ± 0.056	0.927 ± 0.032	0.956 ± 0.054	0.943 ± 0.044	0.954 ± 0.04	0.919 ± 0.051	0.921 ± 0.05	0.924 ± 0.054
DDX51 (UniProt Q8N8A6)	1.07 ± 0.15	1.11 ± 0.05	1.2 ± 0.08	1.35 ± 0.09	1.64 ± 0.085	1.86 ± 0.21	2.05 ± 0.24	2.1 ± 0.15
